By AC50 is commonly meant the concentration giving half of the maximal activity seen.

The source of these data is PubChem BioAssay (EPA / NIEHS).

SMILES strings stand for the structures. Activity calls are given as the source filed them. The calls were made as follows: active = hit-call score of the fitted dose curve at least 0.9, where 1 is the maximum; inactive = score below 0.9.

The nature of assay [1]: APR_HepG2_CellCycleArrest_24hr: Apredica 24-hour HepG2 Assay for Cell Cycle Arrest (AID 2282905).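 Also: cell cycle arrest scored as ratio of 2N to 4N nuclear DNA content.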 The conditions noted are these: imaging, actives raise or lower the signal. The method in brief:
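HepG2 cells were exposed to compounds at 0.39–200 uM (ten concentrations, duplicate) in 0.5% v/v DMSO for 24 hr. After formaldehyde fixation and Triton permeabilization, Hoechst 33342-stained nuclei were imaged at 20x; DNA content was quantified, with bidirectional fitting against DMSO.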

A short description of assay [2]: APR_HepG2_StressKinase_1hr: Apredica 1-hour HepG2 Assay for Stress Kinase (AID 2282906). The settings on record: HepG2 stress kinase (phospho-c-Jun) imaging, actives raise or lower the signal. The method in brief:
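HepG2 cells dosed 0.39-200 uM (0.5% DMSO) for 1 h, then formaldehyde-fixed. Stress kinase read by phospho-c-Jun immunofluorescence using high-content imaging; bidirectional fit vs DMSO.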

The nature of assay [3]: APR_HepG2_NuclearSize_24hr: Apredica 24-hour HepG2 Assay for Nuclear Size (AID 2282907). The conditions noted are these: high-content imaging, actives raise or lower the signal. The method in brief: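 HepG2 human liver cells were exposed for 24 hr to compounds at 0.39–200 uM (ten concentrations, duplicate) in 0.5% v/v DMSO. They were then formaldehyde-fixed, Triton-permeabilized and Hoechst 33342-stained, and nuclear diameter was imaged at 20x. Bidirectional fits were made against DMSO.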

Assay [4] can be described thus: APR_HepG2_CellLoss_24hr: Apredica 24-hour HepG2 Assay for Cell Loss (AID 2282908).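 As to AC50: fit in both directions so a hit may be cell loss or gain.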 The settings on record: high-content imaging. The method in brief:
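Compounds were tested at 0.39–200 uM in duplicate with 0.5% v/v DMSO final. Cells were then fixed in 3.7% formaldehyde, Hoechst 33342 nuclei were imaged at 20x by HCS, and cell number was fitted bidirectionally against DMSO.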

Assay [5] in a line: APR_HepG2_MicrotubuleCSK_24hr: Apredica 24-hour HepG2 Assay for Microtubule CSK Stabilty (AID 2282909). The settings on record: HepG2 microtubule cytoskeleton imaging, actives raise or lower the signal. The method in brief:
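HepG2 cells exposed 24 h to compounds at 0.39–200 uM (duplicate, 0.5% v/v DMSO final), then fixed, permeabilized and immunostained for alpha-tubulin with Hoechst 33342. Cytoskeleton imaged at 20x; bidirectional fit versus DMSO baseline.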

Assay [6] can be described thus: APR_HepG2_MitoticArrest_24hr: Apredica 24-hour HepG2 Assay for Mitotic Arrest (AID 2282910). The conditions noted are these: high-content imaging, actives raise or lower the signal. The method in brief: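 HepG2 human liver cells were exposed to compounds at 0.39–200 uM (10 concentrations, duplicate) in 0.5% v/v DMSO for 24 hr, then fixed and immunostained for phospho-histone H3 with Hoechst 33342. Mitotic arrest came from HCS fluorescent imaging, fitted bidirectionally against DMSO.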

Assay [7] in a line: APR_HepG2_MitoMembPot_24hr: Apredica 24-hour HepG2 Assay for Mitochondrial Membrane Potential (AID 2282911). The conditions noted are these: imaging, actives raise or lower the signal. The method in brief: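 HepG2 human liver cells were exposed 24 hr to compounds at 0.39–200 uM (final DMSO 0.5% v/v) in duplicate. MitoTracker Red CMXRos (250 nM, 30 min) was loaded before formaldehyde fixation; fluorescence was imaged by ArrayScan HCS and fitted bidirectionally versus DMSO.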

Assay [8] is described as follows: APR_HepG2_MitoMass_24hr: Apredica 24-hour HepG2 Assay for Mitochondrial Mass (AID 2282912). The conditions noted are these: high-content imaging, actives raise or lower the signal. The method in brief: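 Human HepG2 liver cells were exposed for 24 hr to compounds at 0.39–200 uM (duplicates, 0.5% v/v DMSO final). They were stained live with 250 nM MitoTracker Red CMXRos for 30 min, fixed in 3.7% formaldehyde, and imaged by HCS fluorescence; signals were fitted bidirectionally against DMSO.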

Assay [9] is described as follows: APR_HepG2_p53Act_24hr: Apredica 24-hour HepG2 Assay for p53 Activation (AID 2282913).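 Also: p53 protein immunofluorescence averaged per cell in HepG2 with Hoechst nuclei.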 The conditions noted are these: high-content imaging, actives raise or lower the signal. The method in brief:
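HepG2 cells exposed 24 hr to compounds at 0.39–200 uM (10 concentrations, duplicate), final DMSO 0.5% v/v. After formaldehyde fixation and Triton permeabilization, p53 was immunolabeled (sheep anti-p53, Cy5 secondary) with Hoechst 33342 nuclear counterstain, then imaged by high-content fluorescence microscopy.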

Assay [10] in a line: APR_HepG2_CellCycleArrest_72hr: Apredica 72-hour HepG2 Assay for Cell Cycle Arrest (AID 2282914). The settings on record: high-content imaging, actives raise or lower the signal. The method in brief: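 HepG2 cells were exposed to compounds at 0.39–200 uM (0.5% v/v DMSO final, duplicates) for 72 hr, fixed in 3.7% formaldehyde, permeabilized and stained with Hoechst 33342. Nuclear DNA content was quantified by high-content imaging; gain or loss of signal was fitted bidirectionally against DMSO.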

As for `Nc1cnn(-c2ccccc2)c(=O)c1Cl`, the molecule was called inactive in assay [1], in assay [2], in assay [3], in assay [4], in assay [5] and in [6]. Moreover, the result in assay [7], in [8] and in assay [9] was inactive.

For `C=CCOC(=O)C(C)(C)OC(=O)c1cc(-n2c(=O)cc(C(F)(F)F)n(C)c2=O)ccc1Cl`, the outcome in [1], in assay [2], in assay [3], in assay [4], in assay [5] and in [6] was inactive. The call in assay [7], in assay [8], in [9] and in [10] was inactive.

In the case of `CSC(=O)c1c(C(F)F)nc(C(F)(F)F)c(C(=O)SC)c1CC(C)C`, the result in assay [1], in assay [2], in assay [3], in assay [4], in [5] and in assay [6] was inactive. Also, the call in assay [7], in [8] and in [9] was inactive.

`CCNC(=O)NC(=O)C(C#N)=NOC`: the call in assay [1], in assay [2], in [3], in [4], in [5] and in assay [6] was inactive. For the same molecule, the outcome in [7] and in assay [8] was inactive.

Take `CC(C)Oc1cccc(NC(=O)c2ccccc2C(F)(F)F)c1`: the outcome in [1], in [2], in [3], in assay [4], in [5] and in assay [6] was inactive. Also, the call in [7], in assay [8], in assay [9] and in assay [10] was inactive.

Turning to `COC(=O)N(C(=O)N1CO[C@@]2(C(=O)OC)Cc3cc(Cl)ccc3C2=N1)c1ccc(OC(F)(F)F)cc1`, the result in assay [1], in assay [2], in [3], in [4], in [5] and in [6] was inactive. Besides, the molecule was called inactive in assay [7], in assay [8] and in assay [9].

Take `CCOP(=S)(OCC)Oc1nc(Cl)n(C(C)C)n1`: the result in assay [1], in [2], in assay [3], in assay [4], in [5] and in assay [6] was inactive. Also, the molecule was classed as inactive in assay [7], in assay [8] and in assay [9].

With `CCOc1nc(C(Cl)(Cl)Cl)ns1`, the molecule was called inactive in assay [1], in [2], in [3], in assay [4], in [5] and in assay [6]. Moreover, the call in assay [7], in [8] and in assay [9] was inactive.

Turning to `CCCCOCN(C(=O)CCl)c1c(CC)cccc1CC`, the molecule was classed as inactive in [1], in assay [3], in assay [6], in assay [7], in [8] and in [9]. Also, the outcome in assay [10] was inactive. In addition, the AC50 in [2] was 47.5 µM (active); in [4] it was 35.3 µM (active); in assay [5], 31.2 µM (active).

On to `CCCCC(C#N)(Cn1cncn1)c1ccc(Cl)cc1` (stereo not drawn), for which the molecule was classed as inactive in assay [1], in assay [2], in assay [3], in assay [4], in [5] and in [6]. Further, the result in assay [7], in assay [8] and in assay [9] was inactive.

Take `CC1(C)C(C(=O)OC(C#N)c2cccc(Oc3ccccc3)c2)C1(C)C` (stereo not drawn): the call in assay [1], in assay [2], in [3], in [4], in assay [5] and in assay [6] was inactive. For the same molecule, the result in assay [7], in assay [8] and in assay [9] was inactive.

For `COC(=O)c1c(C(F)F)nc(C(F)(F)F)c(C2=NCCS2)c1CC(C)C`, the call in assay [1], in assay [2], in assay [3], in assay [4], in assay [6] and in assay [8] was inactive. Further, in [9], the molecule was called inactive. In [5], the concentration at half-maximal activity (AC50) is 91.6 µM (active).

Regarding `Cc1c(COC(=O)[C@@H]2[C@H](/C=C(\Cl)C(F)(F)F)C2(C)C)cccc1-c1ccccc1`, the outcome in [1], in [2], in [3], in [4], in [5] and in [6] was inactive. The molecule was called inactive in [7], in [8] and in assay [9].

`COCC(=O)N(c1c(C)cccc1C)C(C)C(=O)OC` (stereo not drawn): the molecule was classed as inactive in assay [1], in [2], in assay [3], in assay [4], in [5] and in [6]. In addition, the molecule was classed as inactive in assay [7], in [8], in assay [9] and in assay [10].

With `CCC(C)n1c(=O)[nH]c(C)c(Br)c1=O` (stereo not drawn), the molecule was called inactive in [1], in assay [2], in [3], in assay [4], in assay [5] and in assay [6]. Moreover, the result in assay [7], in assay [8], in assay [9] and in assay [10] was inactive.

With `COc1cc(Cl)c(OC)cc1Cl`, the molecule was classed as inactive in assay [1], in [2], in assay [3], in assay [4], in [5] and in assay [6]. The outcome in [7], in assay [8], in [9] and in assay [10] was inactive.

As for `CC(C)NC(=O)N1CC(=O)N(c2cc(Cl)cc(Cl)c2)C1=O`, the outcome in assay [1], in assay [2], in assay [3], in assay [4], in [5] and in [6] was inactive. The call in assay [7], in assay [8], in assay [9] and in assay [10] was inactive.
